In the supplement of paper PMC4466140:

What follows are binders tested against AgAbp1 (assay: SPOT peptide array binding signal intensity (averaged, normalized) (arbitrary units (background-subtracted, floor 0; scale differs between SH3 domains)); higher = stronger binding of the SH3 domain to the peptide).
Experimental: (§1)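 GST-tagged SH3 domains from S. cerevisiae (Sc), A. gossypii (Ag), C. albicans (Ca) and S. pombe (Sp) were incubated at 10 ug/ml overnight at 4 C on cellulose SPOT membranes carrying 292 synthetic 15-mer peptides mined from the S. cerevisiae proteome (cysteines replaced by serines). Binding was detected with anti-GST antibody, HRP secondary and chemiluminescence, quantified with Genespotter, and reported as normalized spot intensities averaged over biological replicates.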

Binder | SPOT peptide array binding signal intensity
SKAKRPKFLLDLQIK | 32.5

Each binder was assayed against AgBbc1 in the same assay as above.
Experimental: as §1

Binder | SPOT peptide array binding signal intensity
SKAKRPKFLLDLQIK | 2

Each binder was assayed against AgBem1-D1 in the same assay as above.
Experimental: as §1

Binder | SPOT peptide array binding signal intensity
SKAKRPKFLLDLQIK | 60

Each binder was assayed against AgBzz1-D1 in the same assay as above.
Experimental: as §1

Binder | SPOT peptide array binding signal intensity
SKAKRPKFLLDLQIK | 38

What follows are binders tested against AgBzz1-D2 in the same assay as above.
Experimental: as §1

Binder | SPOT peptide array binding signal intensity
SKAKRPKFLLDLQIK | 29.5

The binders below were run against AgCyk3 in the same assay as above.
Experimental: as §1

Binder | SPOT peptide array binding signal intensity
SKAKRPKFLLDLQIK | 10

These binders were tested against AgFus1 in the same assay as above.
Experimental: as §1

Binder | SPOT peptide array binding signal intensity
SKAKRPKFLLDLQIK | 152

These binders were tested against AgHof1 in the same assay as above.
Experimental: as §1

Binder | SPOT peptide array binding signal intensity
SKAKRPKFLLDLQIK | 16.5

These binders were tested against AgHse1 in the same assay as above.
Experimental: as §1

Binder | SPOT peptide array binding signal intensity
SKAKRPKFLLDLQIK | 154

These binders were tested against AgLsb1 in the same assay as above.
Experimental: as §1

Binder | SPOT peptide array binding signal intensity
SKAKRPKFLLDLQIK | 2.75

What follows are binders tested against AgLsb4 in the same assay as above.
Experimental: as §1

Binder | SPOT peptide array binding signal intensity
SKAKRPKFLLDLQIK | 16

Each binder was assayed against AgMyo5 in the same assay as above.
Experimental: as §1

Binder | SPOT peptide array binding signal intensity
SKAKRPKFLLDLQIK | 0.25

What follows are binders tested against AgNbp2 in the same assay as above.
Experimental: as §1

Binder | SPOT peptide array binding signal intensity
SKAKRPKFLLDLQIK | 11

Each binder was assayed against AgRvs167 in the same assay as above.
Experimental: as §1

Binder | SPOT peptide array binding signal intensity
SKAKRPKFLLDLQIK | 3.33

Each binder was assayed against AgSho1 in the same assay as above.
Experimental: as §1

Binder | SPOT peptide array binding signal intensity
SKAKRPKFLLDLQIK | 15

The binders below were run against AgSla1-D1-D2 in the same assay as above.
Experimental: as §1

Binder | SPOT peptide array binding signal intensity
SKAKRPKFLLDLQIK | 214

Each binder was assayed against AgSla1-D3 in the same assay as above.
Experimental: as §1

Binder | SPOT peptide array binding signal intensity
SKAKRPKFLLDLQIK | 5.5

What follows are binders tested against CaAbp1-D1 in the same assay as above.
Experimental: as §1

Binder | SPOT peptide array binding signal intensity
SKAKRPKFLLDLQIK | 502

The binders below were run against CaAbp1-D2 in the same assay as above.
Experimental: as §1

Binder | SPOT peptide array binding signal intensity
SKAKRPKFLLDLQIK | 337

What follows are binders tested against CaBbc1 in the same assay as above.
Experimental: as §1

Binder | SPOT peptide array binding signal intensity
SKAKRPKFLLDLQIK | 80.8

What follows are binders tested against CaBem1-D1 in the same assay as above.
Experimental: as §1

Binder | SPOT peptide array binding signal intensity
SKAKRPKFLLDLQIK | 13.5

The binders below were run against CaBzz1-D1 in the same assay as above.
Experimental: as §1

Binder | SPOT peptide array binding signal intensity
SKAKRPKFLLDLQIK | 110

The binders below were run against CaBzz1-D2 in the same assay as above.
Experimental: as §1

Binder | SPOT peptide array binding signal intensity
SKAKRPKFLLDLQIK | 127

These binders were tested against CaCyk3 in the same assay as above.
Experimental: as §1

Binder | SPOT peptide array binding signal intensity
SKAKRPKFLLDLQIK | 19

The binders below were run against CaFus1 in the same assay as above.
Experimental: as §1

Binder | SPOT peptide array binding signal intensity
SKAKRPKFLLDLQIK | 510

These binders were tested against CaHof1 in the same assay as above.
Experimental: as §1

Binder | SPOT peptide array binding signal intensity
SKAKRPKFLLDLQIK | 0.5

The binders below were run against CaHse1 in the same assay as above.
Experimental: as §1

Binder | SPOT peptide array binding signal intensity
SKAKRPKFLLDLQIK | ≤ 0

What follows are binders tested against CaLsb1 in the same assay as above.
Experimental: as §1

Binder | SPOT peptide array binding signal intensity
SKAKRPKFLLDLQIK | ≤ 0

Each binder was assayed against CaLsb4 in the same assay as above.
Experimental: as §1

Binder | SPOT peptide array binding signal intensity
SKAKRPKFLLDLQIK | 3.5

The binders below were run against CaMyo5 in the same assay as above.
Experimental: as §1

Binder | SPOT peptide array binding signal intensity
SKAKRPKFLLDLQIK | 2

What follows are binders tested against CaNbp2 in the same assay as above.
Experimental: as §1

Binder | SPOT peptide array binding signal intensity
SKAKRPKFLLDLQIK | 72

What follows are binders tested against CaRvs167 in the same assay as above.
Experimental: as §1

Binder | SPOT peptide array binding signal intensity
SKAKRPKFLLDLQIK | 1.67

Each binder was assayed against CaRvs167-3 in the same assay as above.
Experimental: as §1

Binder | SPOT peptide array binding signal intensity
SKAKRPKFLLDLQIK | 40.8

What follows are binders tested against CaSho1 in the same assay as above.
Experimental: as §1

Binder | SPOT peptide array binding signal intensity
SKAKRPKFLLDLQIK | 148

These binders were tested against CaSla1-D1-D2 in the same assay as above.
Experimental: as §1

Binder | SPOT peptide array binding signal intensity
SKAKRPKFLLDLQIK | 11

What follows are binders tested against CaSla1-D3 in the same assay as above.
Experimental: as §1

Binder | SPOT peptide array binding signal intensity
SKAKRPKFLLDLQIK | ≤ 0

These binders were tested against ScAbp1 in the same assay as above.
Experimental: as §1

Binder | SPOT peptide array binding signal intensity
SKAKRPKFLLDLQIK | 19

The binders below were run against ScBbc1 in the same assay as above.
Experimental: as §1

Binder | SPOT peptide array binding signal intensity
SKAKRPKFLLDLQIK | 3.5

These binders were tested against ScBem1-D1 in the same assay as above.
Experimental: as §1

Binder | SPOT peptide array binding signal intensity
SKAKRPKFLLDLQIK | 9

These binders were tested against ScBzz1-D1 in the same assay as above.
Experimental: as §1

Binder | SPOT peptide array binding signal intensity
SKAKRPKFLLDLQIK | 33

What follows are binders tested against ScBzz1-D2 in the same assay as above.
Experimental: as §1

Binder | SPOT peptide array binding signal intensity
SKAKRPKFLLDLQIK | 24

Each binder was assayed against ScCyk3 in the same assay as above.
Experimental: as §1

Binder | SPOT peptide array binding signal intensity
SKAKRPKFLLDLQIK | 51

Each binder was assayed against ScFus1 in the same assay as above.
Experimental: as §1

Binder | SPOT peptide array binding signal intensity
SKAKRPKFLLDLQIK | 268

The binders below were run against ScHof1 in the same assay as above.
Experimental: as §1

Binder | SPOT peptide array binding signal intensity
SKAKRPKFLLDLQIK | ≤ 0

What follows are binders tested against ScHse1 in the same assay as above.
Experimental: as §1

Binder | SPOT peptide array binding signal intensity
SKAKRPKFLLDLQIK | 486

Each binder was assayed against ScLsb1 in the same assay as above.
Experimental: as §1

Binder | SPOT peptide array binding signal intensity
SKAKRPKFLLDLQIK | ≤ 0

What follows are binders tested against ScLsb2 in the same assay as above.
Experimental: as §1

Binder | SPOT peptide array binding signal intensity
SKAKRPKFLLDLQIK | ≤ 0

The binders below were run against ScLsb3 in the same assay as above.
Experimental: as §1

Binder | SPOT peptide array binding signal intensity
SKAKRPKFLLDLQIK | 6

Each binder was assayed against ScLsb4 in the same assay as above.
Experimental: as §1

Binder | SPOT peptide array binding signal intensity
SKAKRPKFLLDLQIK | 2

What follows are binders tested against ScMyo3 in the same assay as above.
Experimental: as §1

Binder | SPOT peptide array binding signal intensity
SKAKRPKFLLDLQIK | 1.5

These binders were tested against ScMyo5 in the same assay as above.
Experimental: as §1

Binder | SPOT peptide array binding signal intensity
SKAKRPKFLLDLQIK | 1

The binders below were run against ScNbp2 in the same assay as above.
Experimental: as §1

Binder | SPOT peptide array binding signal intensity
SKAKRPKFLLDLQIK | 62

These binders were tested against ScPex13 in the same assay as above.
Experimental: as §1

Binder | SPOT peptide array binding signal intensity
SKAKRPKFLLDLQIK | 4.25

Each binder was assayed against ScRvs167 in the same assay as above.
Experimental: as §1

Binder | SPOT peptide array binding signal intensity
SKAKRPKFLLDLQIK | 1.67

Each binder was assayed against ScSho1 in the same assay as above.
Experimental: as §1

Binder | SPOT peptide array binding signal intensity
SKAKRPKFLLDLQIK | 398

These binders were tested against ScSla1-D1-D2 in the same assay as above.
Experimental: as §1

Binder | SPOT peptide array binding signal intensity
SKAKRPKFLLDLQIK | 27

What follows are binders tested against ScSla1-D3 in the same assay as above.
Experimental: as §1

Binder | SPOT peptide array binding signal intensity
SKAKRPKFLLDLQIK | 5

Each binder was assayed against SpAbp1-D1 in the same assay as above.
Experimental: as §1

Binder | SPOT peptide array binding signal intensity
SKAKRPKFLLDLQIK | 171

These binders were tested against SpBbc1 in the same assay as above.
Experimental: as §1

Binder | SPOT peptide array binding signal intensity
SKAKRPKFLLDLQIK | 1.75

What follows are binders tested against SpBzz1-D1 in the same assay as above.
Experimental: as §1

Binder | SPOT peptide array binding signal intensity
SKAKRPKFLLDLQIK | 346

Each binder was assayed against SpBzz1-D2 in the same assay as above.
Experimental: as §1

Binder | SPOT peptide array binding signal intensity
SKAKRPKFLLDLQIK | 0.5

What follows are binders tested against SpCyk3 in the same assay as above.
Experimental: as §1

Binder | SPOT peptide array binding signal intensity
SKAKRPKFLLDLQIK | 14.5

These binders were tested against SpHof1 in the same assay as above.
Experimental: as §1

Binder | SPOT peptide array binding signal intensity
SKAKRPKFLLDLQIK | 25.2

Each binder was assayed against SpHof1-2 in the same assay as above.
Experimental: as §1

Binder | SPOT peptide array binding signal intensity
SKAKRPKFLLDLQIK | 5

What follows are binders tested against SpHof1-3 in the same assay as above.
Experimental: as §1

Binder | SPOT peptide array binding signal intensity
SKAKRPKFLLDLQIK | 386

What follows are binders tested against SpHse1 in the same assay as above.
Experimental: as §1

Binder | SPOT peptide array binding signal intensity
SKAKRPKFLLDLQIK | 119

What follows are binders tested against SpLsb1 in the same assay as above.
Experimental: as §1

Binder | SPOT peptide array binding signal intensity
SKAKRPKFLLDLQIK | 1

The binders below were run against SpLsb4 in the same assay as above.
Experimental: as §1

Binder | SPOT peptide array binding signal intensity
SKAKRPKFLLDLQIK | ≤ 0

These binders were tested against SpMyo1 in the same assay as above.
Experimental: as §1

Binder | SPOT peptide array binding signal intensity
SKAKRPKFLLDLQIK | ≤ 0

Each binder was assayed against SpNbp2 in the same assay as above.
Experimental: as §1

Binder | SPOT peptide array binding signal intensity
SKAKRPKFLLDLQIK | 33.5

The binders below were run against SpPex13 in the same assay as above.
Experimental: as §1

Binder | SPOT peptide array binding signal intensity
SKAKRPKFLLDLQIK | 2.5

The binders below were run against SpRvs167 in the same assay as above.
Experimental: as §1

Binder | SPOT peptide array binding signal intensity
SKAKRPKFLLDLQIK | ≤ 0

What follows are binders tested against SpSla1-D1-D2 in the same assay as above.
Experimental: as §1

Binder | SPOT peptide array binding signal intensity
SKAKRPKFLLDLQIK | 3

What follows are binders tested against SpSla1-D3 in the same assay as above.
Experimental: as §1

Binder | SPOT peptide array binding signal intensity
SKAKRPKFLLDLQIK | 3
